Assay outcomes: PubChem, National Center for Advancing Translational Sciences (NCATS)
ALDH1A1 block – blocks purified human ALDH1A1 activity. Potency, µM (series often up to 75.3 µM), actives largely listed as inhibitors. 7.3% of 220,000 active. Purified ALDH1A1, NADH fluorescence, propionaldehyde substrate; active means well fitted inhibition curve with a large enough effect, not every such curve was filed as active; inconclusive means small, poorly fitted or top-dose-only effect, or another doubt; inactive means no such curve, though single readings can be large or run the other way
IMPase cell inh – membrane-permeable compound that blocks inositol monophosphatase | CHO-M1 cells, IP1 accumulation, HTRF TR-FRET ratio | 120,000 tested, under 10 active | inhibition (IP1 accumulation), % at 46.1 µM | P97697; active means well fitted curve in the direction sought with a large enough effect in the signal ratio, not every such curve was filed as active; inconclusive means small, poorly fitted or top-dose-only effect, or a change in a side signal; inactive means no such curve, though single readings can be large or run the other way; the % refers to the signal ratio;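 further: cells stimulated with carbachol in lithium chloride buffer; higher means more IMPase inhibition seen as more IP1 and lower FRET ratio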
Target sequence (P97697 whole entry, looked up): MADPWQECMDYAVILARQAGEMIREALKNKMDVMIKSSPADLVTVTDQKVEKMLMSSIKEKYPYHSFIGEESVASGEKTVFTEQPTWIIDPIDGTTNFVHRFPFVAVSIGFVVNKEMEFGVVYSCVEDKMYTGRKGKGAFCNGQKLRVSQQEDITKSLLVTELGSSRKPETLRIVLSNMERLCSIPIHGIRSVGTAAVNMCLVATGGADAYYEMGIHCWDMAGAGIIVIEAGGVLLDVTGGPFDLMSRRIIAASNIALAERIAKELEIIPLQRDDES
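In this qHTS, compounds (final up to 46 uM) act on CHO-M1 cells that are then activated through the M1 receptor with carbachol, in pH 7.4 buffer containing 50 mM LiCl, for 30 min. IP1 accumulation is quantified by the IP-One immunoassay.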
IMPase Li inh – IMPase inhibition in cells with lithium potentiation | 0.35% of 210,000 active | Potency, µM (series often up to 59.4 µM), hits mostly inhibitors | CHO-M1 cells, IP1 TR-FRET (IP-One), carbachol + lithium;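 further: IP1 builds up when IMPase is blocked and the TR-FRET signal falls; nearly all actives have a fitted effect of over 50% in size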
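CHO-M1, 2000 cells/well, 16–30 h culture; cpd + low Li+, 30 min 37C; lysis with d2-IP1/Eu-anti-IP1 Ab, 10 min RT; TR-FRET 665/620 ratio and 620 channel; AC50 via Hill.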
HPGD inh – inhibitors of human 15-hydroxyprostaglandin dehydrogenase (HPGD) | purified HPGD, NADH fluorescence kinetic, PGE2 substrate | Potency, µM, actives largely listed as inhibitors | 4.3% of 150,000 active | AID 894; active means well fitted inhibition curve with a large enough effect, not every such curve was filed as active; inconclusive means small, poorly fitted or top-dose-only effect, or another doubt; inactive means no such curve, though single readings can be large or run the other way
Target sequence (P15428 whole entry, looked up): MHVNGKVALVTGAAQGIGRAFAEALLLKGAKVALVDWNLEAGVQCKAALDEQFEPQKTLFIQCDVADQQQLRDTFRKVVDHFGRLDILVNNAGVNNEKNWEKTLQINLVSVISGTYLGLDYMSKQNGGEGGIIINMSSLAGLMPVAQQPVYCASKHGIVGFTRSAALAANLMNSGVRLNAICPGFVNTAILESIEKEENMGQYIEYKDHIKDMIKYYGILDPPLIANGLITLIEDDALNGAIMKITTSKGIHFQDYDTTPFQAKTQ
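20 nM HPGD preincubated 15 min at room temperature with compound in 50 mM Tris-HCl pH 8, 0.01% Tween 20. Started with 1 mM NAD+ and 30 uM prostaglandin E2; NADH fluorescence (360/450 nm) read 5 times over 30-s intervals, last minus first.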
HTT aggregate – mutant huntingtin aggregation inhibition; PC12 HttQ103-GFP aggregates, Acumen cytometry, 40 h; Potency, µM (top dose mostly 46.1 µM), most hits filed as inhibitors; 1.1% of 220,000 active; further: nearly all actives have a fitted effect of over 60% in size
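Read-out: GFP aggregate count by laser scanning cytometer (488 nm excitation, 500-530 nm emission, 1–25 µm objects >6 SD above background). Cells: PC12, inducible HTTex1-Q103-GFP, 100 nM tebufenozide; compounds titrated.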
HTT cytoprotect – Huntington cell model cytoprotection by ATP luminescence; PC12 HTT-Q103 induced, cytoprotection, ATP luminescence, 40 h; Potency, µM (series often up to 56.4 µM), actives largely listed as activators; 0.14% of 230,000 active; AID 1471; further: nearly all actives have a fitted effect of over 45% in size
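Compounds added alongside 100 nM tebufenozide, which induces toxic Q103 huntingtin exon 1-GFP in stable PC12 cells; surviving cells quantified by luminescent ATP measurement. Medium: phenol red-free DMEM, 5% equine and 5% calf serum.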
Hits are given with their value; - = inactive; ? = inconclusive; . = no result shown; [ ] = dose if it differs, or a comment. Most compounds without a hit are left out; they make up all but 9.4% or so of the library. Unless noted, the call rests on the fitted dose curve; in most records, active means well fitted curve in the direction sought with a large enough effect; inconclusive means small, poorly fitted or top-dose-only effect, or another doubt; inactive means no such curve, though single readings can be large; an effect the other way counts as inactive or inconclusive.

SMILES	ALDH1A1 block	IMPase cell inh	IMPase Li inh	HPGD inh	HTT aggregate	HTT cytoprotect
CC(=O)Nc1ccc(NS(C)(=O)=O)cc1	-	-	-	-	-	?
O=C(CN1CCCCCC1)Nc1ccccc1	7.94µM	.	-	.	-	-
COc1ccccc1-n1cc(-c2ccc(Cl)cc2)[nH]c1=O	11µM	-	-	-	-	-[10 µM]
Cc1ccc(/C([O-])=C(/C(=S)NCc2ccco2)[n+]2ccccc2)cc1	-	-	-	-	-	-
Cn1c(-c2ccc(Br)cc2)cnc1NCc1cccnc1	10µM	-	-	-	-	-
Cc1nc(SC2CCOC2=O)c2c(C)c(C)sc2n1 (stereo not drawn)	22.4µM	?	7.08µM	-	-	-
O=C(Nc1cccc(S(=O)(=O)N2CCCCC2)c1)Nc1ccc(Cl)cc1Cl	-	.	-	-	14µM	-[10 µM]
CN1C2CCC1/C(=C\c1ccc(F)cc1)C(=O)/C2=C/c1ccc(F)cc1	-	-	-	-	?	-[10 µM]
CCc1nnc(NC(=O)c2cccc(C(=O)Nc3nnc(CC)s3)n2)s1	?	-	-	-	0.89µM	-[0.074 µM]
COc1ccc(C(=O)n2cc(C(=O)c3cc(C)ccc3O)cn2)cc1OC	0.16µM	.	-	?	-	-[0.074 µM]
CCN(CC(=O)O)C(=O)c1cccnc1	-[13.5 µM]	.	-	-	.	-[10 µM]
FC(F)(F)c1cc(-c2cccs2)nc2ncnn12	?	.	-	.	-[9.22 µM]	-[10 µM]
CCn1c(SCC(=O)N/N=C/C=C\c2ccco2)nc2ccccc21	10µM	-	-	?	?	-[10 µM]
COc1ccc(Oc2ncc3nc(C)c(=O)n(C4CC4)c3n2)cc1	-	.	-	-	.	-
COc1cccc(CS(=O)(=O)c2nnnn2-c2ccccc2)c1	1µM	.	-	-	.	?
CSc1nc(-c2ccccc2)nc(N2CCN(C)CC2)c1C(C)=O	-	-	-	-	-	-
CC(C)CNC(=O)CCCc1ccccc1	-	-	-	14µM	-	-
CC1=NN(c2ccc(C)c(C)c2)C(=O)C1C(c1cccc(O)c1)C1C(=O)N(c2ccc(C)c(C)c2)N=C1C (stereo not drawn)	0.708µM	-	-	10µM	-	-
Cc1ccc(C)c(Sc2ccc(NC(=O)CCl)cc2)c1	0.89µM	.	-	-	-	-[10 µM]
COC(=O)c1cc(=O)nc2sccn12	?	-	-	?	-[9.22 µM]	-
CCOCC(=O)Nc1nnc(C2CCCCC2)s1	19µM	-	-	-	-	-[0.074 µM]
CC(C)=N[C@H](C(=O)O)C(C)(C)S	?	.	-	-	.	-[10 µM]
COc1cc(C(=O)Nc2ccc3c(c2)C(=O)c2ccccc2C3=O)cc(OC)c1OC	-	.	-	-	-	-[10 µM]
COCCCn1c(SCc2nnc(-c3ccccc3)o2)nc2sc3c(c2c1=O)CCC3	?	-	-	14.1µM	-	-
COc1ccc(-c2nn3c(-c4ccccc4C)nnc3c3ccccc23)cc1	.	-	.	.	.	.
O=C(CCCN1C(=O)/C(=C/c2ccco2)SC1=S)Nc1cccc(C(=O)O)c1	.	.	.	.	-[9.22 µM]	-[10 µM]
CN(C)C(=O)c1ccc(-c2ccc3ncnc(NCc4cccs4)c3c2)cc1	?	.	-	.	.	-
